Experimental data from PubChem BioAssay (NCI).
This is part of a sample that, as a whole, favours compounds with a hit. Of some 83,000 tested, about 20% had one in any assay.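 Interpretation: 100, growth as untreated; towards 0, rising growth inhibition; 0, no net growth; 0 to -100, cell death. Compounds scoring below 10 were considered active.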 Unmarked numbers belong to inactive results. Active and inactive are the calls of the source.

System: HL-60(TB) leukemia
Test: NCI-60 one-dose screen, 48 h (100 = growth as untreated, 0 = no growth, -100 = all killed)
Settings: 10 µM unless noted

| SMILES | growth |
| --- | --- |
| COc1cc(-c2csc(NC(=O)c3cc(F)cc(C(F)(F)F)c3)n2)cc(OC)c1OC | 14% |
| OC(COc1cccc2ccccc12)CN1CCN(c2ccccc2)CC1 (stereo unspecified) | 90.9% |
| O=c1c2cc(F)ccc2sc2c(NCCO)nc3ccccc3c12 | 91.9% |
| O=C(Nc1ccc([N+](=O)[O-])cc1)c1cc2ccccc2cc1O | -16.7% (active) |
| N#C/C(=C\c1ccc(-c2ccc(Cl)cc2)o1)c1ccc(Cl)cc1 | 96.1% |
| Cc1cc(Cl)c2ccc(N(C)C)cc2n1 | 93.6% |
| COC(=O)CC1=C(C)/C(=C/c2[nH]c(-c3ccc[nH]3)cc2OC)N=C1C | -29.2% (active) |
| COc1cc(C(=O)N2CCN(C(=O)c3cc(OC)c(OCc4ccccc4)cc3N)CC2)c(N)cc1OCc1ccccc1 | 112% |
| Cn1c(=O)c2[nH]c(SCC(=O)Nc3ccc(C(=O)/C=C/c4ccccc4Cl)cc3)nc2n(C)c1=O | 98.6% |
| CC[C@@H]1NC(=O)[C@H]([C@H](O)[C@H](C)C/C=C/c2ccc(CN3C(=O)C(C)=C(C)C3=O)cc2)N(C)C(=O)[C@H](C(C)C)N(C)C(=O)[C@H](CC(C)C)N(C)C(=O)[C@H](CC(C)C)N(C)C(=O)[C@@H](C)NC(=O)[C@H](C)NC(=O)[C@H](CC(C)C)N(C)C(=O)[C@H](C(C)C)NC(=O)[C@H](CC(C)C)N(C)C(=O)CN(C)C1=O | 81.2% |
| CCOC(=O)CC(c1ccccc1)C(C#N)c1ccccc1 (stereo unspecified) | 99.3% |
| CCCCCc1c(C)[nH]c(/C=C2\N=C(c3ccc[nH]3)C=C2CC)c1C | -62% (active) |
| Cn1c(=O)c2[nH]c(CCCc3nc4c([nH]3)c(=O)n(C)c(=O)n4C)nc2n(C)c1=O | 109% |
| O=C(O)c1cccc2c1-c1ccc(Cl)cc1C2 | 78.1% |
| CC(C)(C)CC(C)(C)c1ccc(O)c(Cc2ccc(Cl)cc2Cl)c1 | -61.6% (active) |
| CCOC(=O)C1=NN(c2ccccc2)C(=O)/C1=C\N1C(=O)/C(=C/c2cccc(O)c2)SC1=S | 93.2% |
| CCOC(=O)c1c(/N=C2\SC(=O)/C(=C\C(=O)OC)N2NC)sc2c1CCN(C(=O)OCC)C2 | 108% |
| CN1CCN(c2nc3scc(-c4ccccc4)c3c(=O)[nH]2)CC1 | 90.8% |

| SMILES | growth |
| --- | --- |
| O=c1[nH]nc(-c2ccc(Br)cc2)cc1Cc1ccc(O)cc1 | 85.4% |
| FC(F)(F)c1ccc(/C=N/Nc2nnc3n2N=C(c2ccc(Cl)cc2)CS3)cc1 | 93.3% |
| Cn1cc(-c2csc(-c3cn(CCN)c4ccc(Br)cc34)n2)c2cccnc21 | 41% |
| C/C(=C/CCC(C)[C@@H]1CC[C@]2(C)C3=C(CC[C@@]12C)[C@@]1(C)CCC(=O)C(C)(C)[C@@H]1CC3)C(=O)O (stereo partly specified) | -58.8% (active) |
| O=C(O)CCC(NC(=O)OCc1ccccc1)C(=O)O (stereo unspecified) | 108% |
| Cc1ccc([P+](Cc2ccccc2)(c2ccccc2)c2ccccc2)cc1 | -36.4% (active) |
| c1ccc(-c2cc3n4c(-c5ccccc5)nn(-c5ccccc5)c4cnc-3n2)cc1 | 120% |
| COC(=O)c1ccc(NC(N)=NCC(C)(C)COc2ccc(C(F)(F)F)cc2)nc1 | -49% (active) |
| CC(=O)Nc1ccc([I+]c2ccc([N+](=O)[O-])cc2)cc1 | 109% |
| CNC(=O)c1ccccc1Nc1nc(Nc2cc(OC)c(OC)c(OC)c2)ncc1Br | 19% |
| COC(=O)/C=C1/SC(=Nc2ccc([N+](=O)[O-])cc2)N(CCc2c[nH]c3ccc(O)cc23)C1=O | 32.2% |
| O=C1Cc2cc(CCN3CCN(c4nsc5ccccc45)CC3)c(Cl)cc2N1 | 108% |
| Cc1cccc(NC(=O)c2sc3nc4c(cc3c2N)CCCC4)c1 | 22.1% |
| CCCCCCCCOC(=O)C(C)OC(=O)OCCOCCOC(=O)OC(C)C(=O)OCCCCCCCC (stereo unspecified) | 108% |
| CC12CCC(/C(=C/NNc3ccc([N+](=O)[O-])cc3[N+](=O)[O-])C1=O)C2(C)C (stereo unspecified) | 110% |
| CC(C)N(C(=S)SSC(=S)N(C(C)C)C(C)C)C(C)C | 122% |
| CSc1nc2ncc([N+](=O)[O-])c(=O)n2[nH]1 | 106% |
| O=C1/C(=C\c2ccc(Br)cc2)CN(C(=O)c2ccccc2F)C/C1=C\c1ccc(Br)cc1 | 33.6% |
